# Assay outcomes: PubChem, several laboratories
# Sampled rows, rich in hits. Any-hit rate of the full collection: about 0.44%.
# VLA-4 inh – inhibition in a human VLA-4 binding assay | AID 2557 | P13612 | inhibition, % (about 7 µM as worked out from the volumes in the protocol) | VLA-4 expressing cells, ligand binding flow cytometry | 330,000 compounds, 0.2% hits; in the data active = inhibition above about 50%
# PolyA inhibitor – inhibitors of polyadenylation in S. cerevisiae; 300,000 compounds, 0.02% hits; AID 1875; S. cerevisiae SKY197-pL101 polyadenylation reporter, beta-gal luminescence; efflux-impaired pdr1/pdr3 knockout yeast; score 100 = 6 SD above DMSO; activity score, % at 12 µM;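 active = lowest replicate activity score at least 50, where 100 means six control SD above control mean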;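 note: yeast exposed to compound for 9 h at 30 °C; higher score means more reporter readthrough which indicates perturbed polyadenylation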
# ABCB6 inh 2 – inhibitors of human ABC transporter ABCB6 | Q9NP58 | K562-ABCB6 porphyrin accumulation, flow cytometry, 1 h; active compounds read low | fluorescence ratio to DMSO, % at 10 µM | 360,000 compounds, 0.19% hits | AID 602162;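 active = fluorescence ratio to DMSO below 75%, the collection mean minus 3 SD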;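 note: signal is porphyrin accumulated inside mitochondria; 100% equals median channel fluorescence of DMSO control wells; lower ratio means ABCB6 inhibition with less porphyrin fluorescence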
# JMJD2C inh – blocks human GASC-1 demethylase activity; Q9H3R0; GST-JMJD2C(1-420) H3K9me3 demethylation, DELFIA europium; inhibition, % at 2.35 µM; 330,000 compounds, 0.069% hits;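 active = more than half of a compound's replicate wells show inhibition beyond 50%, single wells judged on their own value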;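 note: signal counts dimethyl H3K9 product captured on neutravidin plate; 0% = median of DMSO wells and 100% = 0.3 times that DMSO median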
# ABCB6 inh CP1 – human ABCB6 transporter inhibition. shares compounds with ABCB6 inh 2. K562-ABCB6 porphyrin accumulation, flow cytometry, 1 h; active compounds read low. ratio response (% of DMSO), % at 10 µM. 700 tested, under 10 active;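 active = repeat-averaged ratio response below 75% of DMSO, the collection mean minus 3 SD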;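 note: median porphyrin fluorescence at 575 nm with 488 nm excitation from mitochondria; lower ratio means less porphyrin signal so ABCB6 inhibition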
# * hit, by the source's call; i = inactive; ? = inconclusive; . = no result shown.
SMILES,VLA-4 inh,PolyA inhibitor,ABCB6 inh 2,JMJD2C inh,ABCB6 inh CP1
Cc1cccc(C)c1OCCOC(=O)c1cccc(S(=O)(=O)N2CCOCC2)c1,10,.,71*,2,100
COc1ccccc1OCc1ccc(C(=O)N2N=C(C(F)F)CC2(O)C(F)F)o1 (stereo not drawn),9,0,108,-9,99
NC(CSCc1ccccc1)C(=O)Nc1ccc([N+](=O)[O-])cc1 (stereo not drawn),.,.,96,.,.
O=C(c1ccccc1)N1CCN=C1c1ccccc1,16,13,100,1,.
COc1ccccc1Cn1nnc2c(=O)[nH]c(C3CCN(C(=O)c4ccccc4Cl)CC3)nc21,15,2,99,-2,100
CCCSc1nsc(SCCC)c1C(N)=O,-2,3,91,-7,.
CC1=CC(C)(C)N2C(=O)C3(C(C#N)=C(N)Oc4cc(C)oc(=O)c43)c3cc(C)cc1c32 (stereo not drawn),11,8,67*,-5,96
O=C(Nc1cccc(Oc2ccccc2)c1)C1Cc2c(-c3ccc4c(c3)OCO4)ccnc2O1 (stereo not drawn),.,.,102,.,98
COc1ccc(-c2cnn3c(N)c(S(=O)(=O)C(C)(C)C)cnc23)cc1,0,-6,68*,6,97
Cc1ccc(-n2c(C(C)n3nc(C)c([N+](=O)[O-])c3C)n[nH]c2=S)cc1 (stereo not drawn),-3,-1,61*,11,98
CC(=O)NC(Cc1c[nH]c2ccccc12)C(=O)N1CCc2ccccc2C1 (stereo not drawn),4,20,69*,1,98
COc1ccc(C(=O)N2CCN=C2c2ccccc2)cc1OC,17,28,73*,8,100
Cc1c(C)n(Cc2ccccc2)c2ccc(C(=O)OCCCN(C)C)cc12,16,-3,100,-1,.
Cc1ccccc1OCC(=O)OCC(=O)c1ccc(OC(=O)c2ccccc2)cc1,0,10,44*,-22,104
O=C(c1ccc(COc2ccc(Cl)cc2)o1)N1N=C(C(F)F)CC1(O)C(F)F (stereo not drawn),20,-13,95,0,101
NC(=O)C[C@@H]1N[C@]2(C(=O)Nc3ccccc32)[C@@H]2C(=O)N(C3CCCCC3)C(=O)[C@H]12,-20,8,98,-2,.
COc1ccc(/C=C/C(=O)Nc2cc(C)nn2-c2nc3ccccc3[nH]2)cc1,8,12,95,6,.
CCOC(=O)CN1C(c2ccc(O)cc2)Nc2ccc(Br)cc2C1c1ccccc1 (stereo not drawn),-6,-5,73*,-28,95
COC(=O)c1ccncc1C(=O)Nc1ccc(OC)cc1,9,-5,97,i,.
CC(C(=O)NCC1(c2ccccc2)CCOCC1)N1CCOCC1 (stereo not drawn),14,-12,96,0,.
COc1cccc(CN(C(=O)CN2C(=O)c3ccccc3S2(=O)=O)C(C(=O)NCC2CCCO2)c2ccco2)c1 (stereo not drawn),9,10,96,-5,.
Cc1ccc(C)c(OCCCNC2CCCC2)c1C,-3,3,95,9,.
O=C(O)c1ccc(S(=O)(=O)N2CCCc3ccccc32)cc1,1,19,97,-12,.
Cc1cccc(NC(=O)c2oc3ccc(S(=O)(=O)N4CCOCC4)cc3c2C)c1C,-5,-11,68*,69,99
O=C(CNCc1ccccc1)Nc1ccc(Cl)cc1,3,12,100,-1,.
SMILES,VLA-4 inh,PolyA inhibitor,ABCB6 inh 2,JMJD2C inh,ABCB6 inh CP1
COc1cccc(-c2nc(NC(C)C)c3ccccc3n2)c1O,6,-12,49*,-1,99
COc1ccc(N(CC(=O)NC(C)C)S(=O)(=O)c2ccc(NC(C)=O)cc2)cc1,7,7,69*,1,98
COc1ccc(C(=O)C2CCCN(C(=O)c3cccnc3OC)C2)cc1F (stereo not drawn),24,-12,101,8,.
Cn1c(SCC(=O)Nc2ccc(N3CCOCC3)cc2)nnc1-c1ccccc1,11,4,103,-9,.
CCCCCCCCNC(=O)/C(C#N)=C/c1ccc2c(c1)OCCO2,4,7,100,6,.
Cc1sc2ncnc(N3CCC(C(=O)Nc4ccccc4C(C)(C)C)CC3)c2c1C,10,-2,100,9,.
Cn1nc(-c2ccc(C(=O)N3CCN(CCO)CC3)cc2)c2ccccc2c1=O,0,13,72*,-4,97
COc1ccc2[nH]c3c(=O)n(CCc4ccccc4)cnc3c2c1,-7,?,91,-5,.
O=C1NC2(CCCCC2)C(=O)N1c1cccc(Cl)c1,13,10,73*,-5,100
COC(=O)CCC(=O)Nc1cc(Cl)cc(Cl)c1,20,-5,72*,3,100
NS(=O)(=O)c1ccc(CCNC(=O)COC(=O)/C=C/c2ccc(Cl)cc2)cc1,-2,5,95,14,.
CCN(c1cccc(C(F)(F)F)c1)S(=O)(=O)c1ccc2c(c1)CCN2C(=O)C1CC1,4,-7,72*,3,101
CCNC(=S)/N=C(/Nc1ccccc1)Nc1nc(C)cc(C)n1,-19,-12,116,-2,.
CC(=O)C1=C(O)C(=O)N(CCC(=O)O)C1c1ccc(Cl)cc1Cl (stereo not drawn),1,5,97,5,.
COC(=O)c1cc(S(=O)(=O)N2CCN(c3ccc(F)cc3)CC2)c[nH]1,2,11,46*,34,99
CCc1ccc(N2C(=O)CC(N3CCC(C(=O)OC)CC3)C2=O)cc1 (stereo not drawn),2,-14,89,17,.
CC1(C(=O)N2CCN(C(=O)c3ccco3)CC2)CCN1Cc1ccccc1OC(F)F (stereo not drawn),.,.,70*,.,99
Cn1c(CN2CCOCC2)c(C#N)c2ccccc21,4,-9,60*,3,100
CCCCOCCCNC(=O)COc1ccccc1,9,-7,97,-10,.
COc1cc(C)c(CN2CCN(c3ncccn3)CC2)cc1C,0,-4,16*,2,97
O=C(Nc1ccc(S(=O)(=O)N2CCCCC2c2cccnc2)cc1)c1c(F)cccc1F (stereo not drawn),47,-2,102,9,.
O=C1N(CCCN2C(=O)C3(OCCO3)c3ccccc32)c2ccccc2C12OCCO2,-1,-8,68*,7,103
Cc1ccc2c(cnn2C(=O)CCCC(=O)NCc2ccc(Cl)cc2)c1,22,-6,100,-1,.
COc1ccc(CN2CCN(c3ncccn3)CC2)c(C)c1C,-1,-18,97,4,.
CCN(CC(=O)Nc1c(F)cccc1F)C(=O)c1ccc(C#N)cc1,-6,-1,70*,4,99
COc1ccc(S(=O)(=O)Nc2c(NC3CCCCC3)c3ccccc3oc2=O)cc1,-2,1,71*,4,98
O=C(Nc1ccncc1)Nc1ccccn1,11,-3,103,7,.
CCOC(=O)[C@@H]1[C@H]2COc3cc(OC)ccc3[C@H]2N2C(=O)N(c3cccc(F)c3)C(=O)[C@@]12C,16,.,73*,5,99
